Screens deposited in PubChem BioAssay by Broad Institute.
RAD52 anneal inh: inhibitors of human RAD52 DNA annealing; P43351; recombinant RAD52 DNA annealing, FRET fluorescence; inhibition, % at 18.7 µM; actives 0.46% (n = 360,000); AID 651710;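 active means every replicate showing at least 50% inhibition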
miR122 inh: blocks miR-122 activity in Huh7 sensor cells; Huh7 miR-122 Renilla luciferase sensor, 48 h; neutral wells = 0, positive control = 100; activation (reporter increase), % at 12.5 µM; actives 0.3% (n = 340,000); AID 602342;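 active means mean replicate activation score at least 90 and every replicate individually at or above 90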;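 further: higher luciferase means less miR-122 activity so hits act as miR-122 inhibitors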
NSD2 inh: blocks human histone methyltransferase NSD2. O96028. NSD2 peptide methylation, AlphaScreen, 120 min. inhibition, % at 12.5 µM. actives 0.54% (n = 310,000). AID 743445; in the data active means inhibition above about 50%
Casp6 inh: inhibitors of human caspase-6 | purified caspase-6, Z-VEID-R110 cleavage fluorescence | inhibition, % at 12.5 µM | actives 0.53% (n = 350,000);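 active means mean inhibition across replicates at least about 35%, with every replicate also reaching that limit, limit read from the data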;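 further: 0% = median of neutral control wells and 100% = no fluorescence left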
MLL AF4-AF9 inh: MLL-AF4/AF9 protein interaction inhibition; P42568; AlphaScreen, biotin-AF4 peptide binding to FLAG-AF9; inhibition, % at 10 µM; actives 0.47% (n = 350,000); AID 651704;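 active means every replicate reaching a set inhibition limit, whatever the replicate mean, cut at about 25% in these data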;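 further: 0% = plate neutral control median and 100% = total signal loss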
Target sequence (P42568 whole entry, looked up): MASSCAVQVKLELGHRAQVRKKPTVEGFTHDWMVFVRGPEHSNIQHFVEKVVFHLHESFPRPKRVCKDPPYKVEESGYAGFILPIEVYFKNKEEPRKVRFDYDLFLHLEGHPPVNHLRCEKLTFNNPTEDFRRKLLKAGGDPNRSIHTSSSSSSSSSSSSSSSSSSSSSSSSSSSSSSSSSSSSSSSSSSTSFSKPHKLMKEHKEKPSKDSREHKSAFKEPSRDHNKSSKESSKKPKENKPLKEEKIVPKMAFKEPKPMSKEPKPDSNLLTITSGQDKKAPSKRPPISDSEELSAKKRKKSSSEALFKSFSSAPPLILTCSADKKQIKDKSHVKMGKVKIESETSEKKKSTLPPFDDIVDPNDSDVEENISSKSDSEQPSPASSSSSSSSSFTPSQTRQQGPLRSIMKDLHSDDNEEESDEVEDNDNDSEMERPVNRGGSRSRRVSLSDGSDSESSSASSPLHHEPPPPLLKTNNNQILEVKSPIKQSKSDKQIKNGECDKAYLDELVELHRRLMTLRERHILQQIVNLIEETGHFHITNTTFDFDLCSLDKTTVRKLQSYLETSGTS
An asterisk follows results filed as active; / = not tested or not shown; ! = not confirmed by another sample; [ ] = remark or other dose. In the library only some 1.5% were active in any assay of this set; here they are far more common.

SMILES	RAD52 anneal inh	miR122 inh	NSD2 inh	Casp6 inh	MLL AF4-AF9 inh
Cc1ccc(-c2nc(C#N)c(N3CCC(C)CC3)o2)cc1	-7	-2	3	-2	28*
N#Cc1c(NC(=O)c2ccccc2)sc2c1CCC2	/	111*	1	/	/
CC(NC(=O)C=Cc1ccco1)C(=O)NC(Cc1ccccc1)C(N)=O (configuration not stated)	-36	/	6	46*	-4
Cc1cc(C)[n+](-c2ccc(Oc3ccccc3)c(S(=O)(=O)[O-])c2)[nH]1	-10	/	0	41*	-2
CCCN1C(=O)/C(=C2/C=Cc3ccccc3N2CC)SC1=S	-9	/	11	-3	26*
COc1ccc(CN(C)C[C@@H]2OCCCC[C@@H](C)Oc3ccc(NS(=O)(=O)c4cccs4)cc3C(=O)N([C@@H](C)CO)C[C@H]2C)cc1	16	-11[16.7 µM]	/	-2	1
O=C(NCCCN1CCCC1=O)c1cccc(NS(=O)(=O)c2ccc(Br)cc2)c1	-16	-5	0	-3	-31
COCC(=O)N[C@@H]1C=C[C@H](CC(=O)N2CCCCC2)O[C@@H]1CO	/	-1[16.7 µM]	/	/	/
Oc1ccc(Cc2ccccc2)c2cccnc12	-26	-13	-4	-3	57*
O=[N+]([O-])c1cc(-c2ccccc2)cc([N+](=O)[O-])c1O	-11	-5	14	6	-1
NNC(=O)c1cc(-c2cccs2)nc2ccccc12	-4	/	-1	0	-18
CCOc1cc(/C=C(/NC(C)=O)C(=O)O)cc(Cl)c1OCc1cccc(Br)c1	-13	-3	12	39*	-17
Cc1cc2[nH]c3c4ccccc4nc(C)c3c2cc1C	83*	-72	-2	0	7
CN(C)CC#Cc1ccc([C@H]2[C@H](CO)N3CCCCN(CC4CCOCC4)C[C@@H]23)cc1	54*	3[16.7 µM]	/	0	12
O=C1C(NS(=O)(=O)c2cccs2)=C(N2CCN(c3cccc(Cl)c3)CC2)C(=O)c2ccccc21	/	0	19	/	/
COc1cccc(NC(=O)N2[C@@H]3CNC[C@H]2C3c2ccc(-c3cccc(OC)c3)cc2)c1 (some centres not stated)	66*!	/	/	2	4
c1ccc(-n2nnnc2-c2cccc3ccccc23)cc1	-14	116*	-4	-3	0
COc1ccc(-c2nc(-c3ccc(NC(=O)c4ccncc4)cc3)no2)cc1OC	/	-11	/	/	/
Oc1cccc(/C=N/Nc2cc(N3CCOCC3)nc(N3CCOCC3)n2)c1	/	0	23	/	/
O=C(C[C@@H]1CC[C@@H]2[C@H](COC[C@@H](O)CN2S(=O)(=O)c2ccccc2)O1)NCc1ccc(-c2ccccc2)cc1	89*	0[16.7 µM]	/	-7	24
Cc1ccc(-c2ccc(C3[C@@H]4CN(C(=O)Nc5ccc(C(F)(F)F)cc5)C[C@H]3N4)cc2)cc1 (some centres not stated)	0	/	/	16	1
C/C(=N\Nc1ccccn1)c1ccc(S(=O)(=O)NCc2ccco2)cc1	/	110*	2	/	/
C(=C\c1ccccc1)/C=N/N1CCN(Cc2ccccc2)CC1	-8	/	-1	-8	44*
COC(=O)c1ccc(=O)c2nc3/c(=C/O)c(O)cc(=O)c3[nH]c12	5	0	/	66*	-4
C(=N\N1CCN(c2ccccn2)CC1)/c1cccc2ccccc12	0	-1	5	-1	27*
SMILES	RAD52 anneal inh	miR122 inh	NSD2 inh	Casp6 inh	MLL AF4-AF9 inh
O=c1ccc(-c2ccc([N+](=O)[O-])cc2)nn1-c1ccccc1	-6	5	-2	-2	-1
CO[C@H]1CN(C)C(=O)c2ccc(NC(=O)C3CC3)cc2OC[C@H](C)NC[C@@H]1C	-15	/	/	3	-11
CCC(=O)Nc1ccc2c(c1)C(=O)N(C)C[C@@H](OC)[C@@H](C)CN(C(=O)c1ccncc1)[C@@H](C)CO2	-8	6[16.7 µM]	/	2	1
CO[C@H]1CN(C)C(=O)c2ccc(NC(=O)c3cccc(Oc4ccccc4)c3)cc2OC[C@@H](C)NC[C@@H]1C	36	/	/	-1	10
CN(C)CCNc1ccc(CO)c2sc3ccc(O)cc3c(=O)c12	0	-12	/	-32	15
CC(C)CN1C(=O)NC2(CCCc3ccccc32)C1=O (configuration not stated)	-8	6	24	40*	0
O=c1cc(-c2ccc(O)cc2)oc2c(O)c(O)c(O)c(O)c12	10	5	/	63*	-3
CC(=O)Oc1cc(C(=O)OCC(=O)NC23CC4CC(CC(C4)C2)C3)cc(OC(C)=O)c1OC(C)=O	-3	-15	/	41*	4
Cc1ccc(S(=O)(=O)N[C@H](C(=O)NCCN=[N+]=[N-])C(C)C)cc1	5	/	/	-2	1
C=CCNc1cc(F)ccc1S(=O)(=O)NCC=C	-6	96*	/	1	0
CCCC[C@@H]1CNC(=O)C(=O)N1CCCCC1CCCCC1	-12	/	2	4	-4
CCOc1cc(/C=C/c2ccc3cccc([N+](=O)[O-])c3n2)cc(Cl)c1O	/	113*	-2	/	/
O=C1O[C@@H](c2ccccc2)[C@@H](c2ccccc2)N2[C@@H](c3ccccc3OCCO)[C@]3(C(=O)Nc4ccc(C#CCCO)cc43)[C@@H](C(=O)N3CCN(c4ncccn4)CC3)[C@H]12	76*	/	/	0	-1
O=C(Nc1cc(Cl)cc(Cl)c1)c1coc(=O)c(Br)c1	-117	-7	2	70*	-2
CO[C@H]1CN(C)C(=O)c2ccc(NC(=O)C3CCC3)cc2OC[C@@H](C)N(Cc2nccs2)C[C@@H]1C	0	2[16.7 µM]	/	2	0
CCS(=O)(=O)N1Cc2ccccc2CC1C(=O)NCC12CC3CC(CC(C3)C1)C2 (configuration not stated)	/	256*	0	/	/
COc1ccc2c3c([nH]c2c1)[C@H](CO)N(C(C)=O)CC31CN(C(=O)c2ccc3c(c2)OCO3)C1	6	/	/	-1	-6
CSCC[C@H](NS(=O)(=O)c1ccc(C(C)=O)cc1)c1nnc2ccccn12	-9	1	21	37*	-1
COc1ccc2c3c(n(C)c2c1)[C@H](CO)N(C(=O)C1CCC1)CC31CN(Cc2cccc(F)c2)C1	9	/	/	-1	14
CCN(CC)CCNC(=S)Nc1ccc2nc(N3CCOCC3)cc(C)c2c1	22	-2	36	-12	7
